Screening data from PubChem.
Shown are actives, neighbours in structure and some others; about 1% of the full set was active somewhere.
PTAP TSG101 blk: blocks PTAP/TSG101 interaction to inhibit HIV-1 budding; Fluorescence polarization, FITC-PTAP peptide / Tsg101 binding; Potency, µM (doses to about 115 µM), without a hit: top-dose activity change, negative = inhibition, usual class: inhibitors; 340,000 tested, under 10 active; Q99816; AID 493005; active means well fitted inhibition curve with a large enough effect in the main read-out, with a control signal flat, not every such curve was filed as active; inconclusive means small, poorly fitted or top-dose-only effect, or effect the other way, or a change in a side signal; inactive means no such curve, though single readings can be large or run the other way; further: potency means the concentration at half of the fitted maximal effect; % of control where 0% means no effect
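Steps: Tsg101 binding domain dispensed (10 uM final), compounds pinned in DMSO, FITC-labeled PTAP-motif peptide added (50 nM final); after 20 min binding at room temperature, polarization measured.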
KCNH2 3.1 inh: blocks the human KCNH2 3.1 channel isoform. U2OS KCNH2 3.1, thallium flux FluxOr; active compounds read low. actives 0.95% (n = 340,000). activity change, % (tested at about 1.8 µM);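 active means maximum activity change below -70%; inconclusive means maximum activity change from -70% to -50%; inactive means maximum activity change above -50%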;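 further: thallium influx rate constant from kinetic fluorescence after stimulation buffer; on the % scale 0 is the no-effect control and ±100 the full control effect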
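Normalized rate constant (relative to positive and negative DMSO controls) derived from a 2 min kinetic fluorescence read after stimulation; U2OS cells expressing the 3.1 isoform via virus at 1.77 x 10^8 /mL.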
hERG WT inh: blocks the wildtype human KCNH2 potassium channel | Q12809 | U2OS, BacMam KCNH2, thallium flux FluxOr; active compounds read low | activity change, % at 1.84 µM | actives 0.37% (n = 340,000) | AID 720551;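 active means maximum activity change below -70%; inconclusive means maximum activity change between -70% and -50%; inactive means maximum activity change above -50%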; further: on the % scale 0 is the no-effect control and ±100 the full control effect
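U2OS cells transduced with wild-type KCNH2 virus are loaded with FluxOr dye for 45 min, and thallium flux is measured in kinetic reads before and after stimulation buffer. Rate constants are normalized to DMSO controls.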
TRPML1 agonist: agonists of human TRPML1 channel. actives 0.12% (n = 410,000). activation, % (concentration not given with the values). Q9GZU1. AID 624414. TRPML1-expressing cells, Ca2+ dye fluorescence, FDSS; in the data active means activation above about 50%; inconclusive means mostly about 30% to 49%; further: 0% is about no effect
Target sequence (Q9GZU1 whole entry, looked up): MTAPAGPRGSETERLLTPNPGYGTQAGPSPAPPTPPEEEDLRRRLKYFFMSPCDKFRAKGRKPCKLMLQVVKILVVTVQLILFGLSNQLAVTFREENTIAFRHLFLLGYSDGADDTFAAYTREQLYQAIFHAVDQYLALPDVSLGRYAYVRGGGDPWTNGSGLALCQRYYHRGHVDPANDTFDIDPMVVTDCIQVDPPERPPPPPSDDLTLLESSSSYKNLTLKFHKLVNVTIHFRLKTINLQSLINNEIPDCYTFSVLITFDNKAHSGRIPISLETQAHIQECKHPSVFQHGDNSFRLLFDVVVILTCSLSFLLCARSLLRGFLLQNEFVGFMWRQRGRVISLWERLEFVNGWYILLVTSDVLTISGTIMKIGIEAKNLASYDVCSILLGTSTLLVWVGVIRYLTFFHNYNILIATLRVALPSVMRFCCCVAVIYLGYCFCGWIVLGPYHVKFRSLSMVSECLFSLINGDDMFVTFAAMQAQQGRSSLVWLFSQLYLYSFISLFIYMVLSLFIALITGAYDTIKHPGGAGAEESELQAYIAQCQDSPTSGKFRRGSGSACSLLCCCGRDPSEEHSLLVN
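Calcium fluorescence on an FDSS kinetic reader gave the read-out. Tet-induced TRPML1-DL cells were plated overnight, dye-loaded (Ca8 with quencher, 45-90 min, room temperature, dark), then read 110 s after compound addition, and again 110 s after 4uM final 54-4 (EC80).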
Glioma ERSR ind: ER stress response induction in glioma. AID 602332. actives 0.02% (n = 420,000). U87-MG GRP78 promoter luciferase reporter, 16 h. Potency, µM, without a hit: at the highest dose activation, actives largely listed as activators; active means well fitted activation curve with a large enough effect; inconclusive means small, poorly fitted or top-dose-only effect; inactive means no such curve, though single readings can be large or run the other way; further: potency means the concentration at half of the fitted maximal effect; series mostly up to about 76 µM; % of control where 0% means no effect; nearly all actives have a fitted effect of over 35% in size
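Stably transfected U87-MG human glioma cells carrying a GRP78-based luminescent sensor were seeded at 1000 cells/well, pin-dosed with compounds and incubated 16 h. Luciferase reagent was then added, and end-point luminescence was read after 10 min at room temperature.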
TRPML1 blocker: human mucolipin-1 channel inhibition; Q9GZU1; actives 0.02% (n = 390,000); TRPML1-inducible cells, Ca2+ dye fluorescence, FDSS; active compounds read low; inhibition of EC80 agonist-evoked calcium signal; AID 624415; activity change, negative = inhibition, % (no concentration beside the values); in the data active means activity change below about -50%; inconclusive means between about -30% and that limit;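 further: stimulus is agonist 54-4 at its EC80 concentration; on the % scale 0 is the no-effect control and ±100 the full control effect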
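Tet-induced TRPML1-DL cells loaded with Ca8 no-wash calcium dye were read kinetically on FDSS. Compound addition was followed by EC80 agonist 54-4 (4 uM final); inhibition was read over 110 s.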
An asterisk follows results filed as active; i = inactive; ? = inconclusive; nt = no result shown.

SMILES	PTAP TSG101 blk	KCNH2 3.1 inh	hERG WT inh	TRPML1 agonist	Glioma ERSR ind	TRPML1 blocker
O=C(Nc1ccccc1SCC1CSc2nc3ccccc3c(=O)n21)c1cccc(Cl)c1 (stereo not drawn)	-6%	-84*	-32	2	0%	26
Cc1ccc(NC(=O)C(C)NS(=O)(=O)c2ccc(F)cc2)cc1C (stereo not drawn)	-1%	-13	i	0	-3%	0
Cc1cc(C)n(C2CC(=O)N(c3ccc(Cl)c(Cl)c3)C2=O)n1 (stereo not drawn)	0%	0	0	0	-1%	-8
O=C(c1cc(F)ccc1F)C1CCCN(Cc2cccn2-c2ccccn2)C1 (stereo not drawn)	-4%	17	-36	0	-4%	4
CCOc1cc(CNc2ccccc2)cc(Br)c1OCc1ccc(F)cc1	-5%	-3	3	2	-5%	17
O=C(NCCc1ccccn1)c1cnn(-c2ncc3c(n2)-c2ccccc2CC3)c1C1CC1	nt	nt	nt	nt	-1%	nt
Nc1nc(N)c2[nH]cnc2n1	2%	-92*	-4	nt	-1%	nt
Cc1ccc(-n2ncc3c(=O)n(CC(=O)NCc4ccco4)cnc32)cc1C	-2%	-85*	0	0	-3%	14
COc1ccccc1Nc1nc(N)nc(CN2CCN(Cc3ccc4c(c3)OCO4)CC2)n1	-5%	-110*	-49	1	-5%	20
O=C(NCc1nnc2n1CCN(Cc1cccc(Cl)c1)CC2)c1cccc(F)c1	nt	nt	nt	nt	-5%	nt
COc1ccccc1CNC(=O)CN1C(=O)NC2(CCCc3sccc32)C1=O (stereo not drawn)	-3%	10	-236*	-1	-1%	6
CCN(CC)c1ccc2cc(-c3nnc(Nc4ccc(C)cc4)s3)c(=O)oc2c1	nt	nt	nt	67*	-7%	-28
CCN1/C(=C/c2ccc3cccc(C)c3[n+]2CC)Sc2ccccc21	12%	5	-1	58*	-9%	-11
S=C(NCCc1ccccc1)N1CCN(C2CCCCC2)CC1	0%	-93*	16	1	-2%	0
O=C(O)c1c(Cl)c(Cl)c(Cl)c(Cl)c1-c1c2cc(I)c(=O)c(I)c-2oc2c(I)c(O)c(I)cc12	nt	nt	nt	nt	-10%	nt
Cc1ccc(NCC(=O)N=Nc2c(O)[nH]c3ccc([N+](=O)[O-])cc23)cc1	-6%	5	-11	3	40µM*	-9
Nc1nc(SCC(=O)c2c(N)n(Cc3ccccc3)c(=O)[nH]c2=O)n[nH]1	-1%	-17	-105*	0	-3%	-8
Nc1ccc2ncccc2c1	-2%	-118*	2	0	3%	11
O=C(NC1CCN(Cc2ccc3ccccc3c2)CC1)c1ccccc1	0%	-79*	1	-1	-1%	-4
S=c1nc(-c2ccc(Br)cc2)[nH]c2ccccc12	-1%	31	-141*	nt	1%	nt
Cc1ccc(S(=O)(=O)Nc2cc(C(F)(F)F)ccc2N2CCOCC2)c(C)c1	-2%	-11	-8	64*	-5%	1
CC(C)(CNC(=O)c1cnn(-c2ncc3c(n2)-c2ccccc2CCC3)c1C1CC1)N1CCOCC1	nt	nt	nt	nt	-3%	nt
O=C(Nc1cc(Cl)ccc1-n1cncn1)c1cn2ccccc2n1	-4%	15	-8	2	-2%	41
COc1ccc(C(=O)NCCN2Cc3ccccc3OC(c3ccsc3)C2)c(OC)n1 (stereo not drawn)	nt	nt	nt	nt	-3%	nt
CC(C)C[C@H](NC(=O)c1nc[nH]c1C(=O)N1CCNCC1)C(=O)OCc1ccccc1	-3%	-5	-12	-1	-4%	2
SMILES	PTAP TSG101 blk	KCNH2 3.1 inh	hERG WT inh	TRPML1 agonist	Glioma ERSR ind	TRPML1 blocker
CC(=O)NCCC(=O)Nc1cc(S(=O)(=O)N2CCOCC2)ccc1Oc1ccc(F)cc1	-4%	-7	0	0	-6%	-15
COc1ccc(-n2c(NN)nc3sc4c(c3c2=O)CCCC4)cc1	-3%	5	-8	1	1%	5
O=C(CCc1nnc2ccc(NCc3ccccc3)nn12)NC1CCCC1	-2%	-75*	-9	-1	-8%	-11
COc1ccc(C(=O)C2CCCN(Cc3cn[nH]c3-c3ccc(F)cc3)C2)cc1OC (stereo not drawn)	-6%	-23	25	-1	-6%	4
Cc1cccc2c1-c1sc(C(=O)NCCCN3CCC(C)CC3)cc1CO2	-5%	-75*	11	0	-2%	4
Cc1cnc(SCc2ccccn2)nc1C1CCCN(C(=O)c2ccc3c(c2)OCCO3)C1 (stereo not drawn)	nt	nt	nt	nt	-4%	nt
O=S(=O)(Cc1ccc(Cl)cc1)NCc1cccnc1	0%	-78*	-9	3	-3%	0
Cc1ccccc1NS(=O)(=O)c1ccc(C(=O)NCC2(N3CCOCC3)CCCCC2)cc1	-3%	-2	7	0	-4%	-2
Cc1ccc(Nc2nc(N)nc(CN3CCc4ccccc4C3)n2)cc1	-5%	-79*	-12	1	-3%	27
COc1ccccc1C1CN(Cc2cccc3nccnc23)Cc2ccccc2O1 (stereo not drawn)	nt	nt	nt	nt	-2%	nt
CC1CN(CC(=O)NCC2(N3CCOCC3)CCCC2)Cc2cc(Cl)ccc2O1 (stereo not drawn)	nt	nt	nt	nt	-3%	nt
COc1ccccc1C(=O)N1CCOc2ccc(C(C)(O)CCn3cccn3)cc2C1 (stereo not drawn)	nt	nt	nt	nt	0%	nt
COc1cc(=O)n2c(c1C(=O)N(C)Cc1nonc1C)CCN(Cc1cccc3ccccc13)CC2	nt	nt	nt	nt	-5%	nt
O=C(Nc1c2c(nn1-c1ccc(F)cc1)CS(=O)(=O)C2)C1CCCC1	-3%	-21	3	-1	1%	12
CC(C)(C)n1ncc2c(=O)n(Cc3cccc(F)c3)cnc21	nt	nt	nt	0	3%	6
COc1ccc(/C=C/c2c([N+](=O)[O-])c(=O)n(C)c(=O)n2C)cc1OC	-9%	-75*	12	0	-1%	-6
Cc1ccc([N+](=O)[O-])c(OCCN2CCCCCC2)c1	2%	2	20	0	3%	-8
Cn1cnnc1SCC(=O)Nc1sc2c(c1C(N)=O)CCC2	-7%	-22	-284*	0	-2%	101
Cc1ccc(S(=O)(=O)c2nnn3c2nc(Nc2cccc(C)c2)c2ccccc23)cc1	-2%	10	20	3	-3%	0
Cc1cccc(NS(=O)(=O)c2cc3c4c(c2)CCN4C(=O)CC3)c1C	-7%	-1	-173*	0	-5%	49
CC(C)(CO)C(O)C(=O)NCCCC(=O)O (stereo not drawn)	nt	nt	nt	nt	-3%	nt
Cc1nc2ccccc2nc1CN1CCOc2ccc(C3(O)CCN(c4ccccc4F)CC3)cc2C1	nt	nt	nt	nt	-6%	nt
